Assay results as given in PubChem BioAssay AID1159580 (chemical genetic matrix, 2015).
About 2,000 (36%) of roughly 5,500 compounds were called active. About 18% were inconclusive and are not listed. No stated cut-off is given here; in the data, active means normalized growth mostly below about 0.91 (no sharp cut-off); inconclusive means no clear call, values can overlap the other calls; inactive means mostly above about 0.92. This is one part of the list.

Assay: chemical genetic growth profiling, strain panel (AID 1159580);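 further: tested at 20 µM; growth read once vehicle control cultures reached saturation at 30 °C; 1 = growth at the plate median or of vehicle wells; lower values mean less growth of the strain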
Settings: S. cerevisiae deletion strains, growth OD
[1] = locus YDR150W, strain NUM1, active compounds read low
[2] = locus YMR307W, strain GAS1, active compounds read low
[3] = locus YNL153C, strain GIM3, active compounds read low
[4] = locus YNL322C, strain KRE1, active compounds read low
[5] = locus YAL013W, strain DEP1, active compounds read low
[6] = locus YBR229C, strain ROT2, active compounds read low
[7] = locus YDL101C, strain DUN1, active compounds read low
[8] = locus YEL061C, strain CIN8, active compounds read low
[9] = locus YGR078C, strain PAC10, active compounds read low
[10] = locus YGR229C, strain SMI1, active compounds read low
[11] = locus YHR030C, strain SLT2, active compounds read low
[12] = locus YHR087W, strain rtc3, active compounds read low
[13] = locus YJL187C, strain SWE1, active compounds read low
[14] = locus YJR043C, strain POL32, active compounds read low
[15] = locus YJR075W, strain HOC1, active compounds read low
[16] = locus YKL190W, strain CNB1, active compounds read low
[17] = locus YLR039C, strain RIC1, active compounds read low
[18] = locus YLR058C, strain SHM2 (second series), active compounds read low
[19] = locus YLR085C, strain ARP6, active compounds read low
[20] = locus YLR262C, strain YPT6, active compounds read low
[21] = locus YML094W, strain GIM5, active compounds read low
[22] = locus YMR219W, strain ESC1, active compounds read low
[23] = locus YMR263W, strain SAP30, active compounds read low
[24] = locus YNL298W, strain CLA4 (second series), active compounds read low
[25] = locus YNR030W, strain Alg12, active compounds read low
[26] = locus YPL055C, strain LGE1, active compounds read low
[27] = locus YPL241C, strain CIN2, active compounds read low
[28] = locus YPR135W, strain CTF4, active compounds read low

Measured: normalized growth

O=c1[nH]c2ccccc2c2ccccc12
inactive: locus YAL040C, strain CLN3, active compounds read low 1.04 | locus YCL061C, strain MRC1 (second series), active compounds read low 1 | [1] 0.983 | locus YDR363W, strain ESC2, active compounds read low 1.01 | locus YER002W, strain NOP16, active compounds read low 0.987 | [2] 0.979 | locus YNL175C, strain NOP13, active compounds read low 0.975 | locus YNL197C, strain WHI3, active compounds read low 0.967 | locus YNL224C, strain SQS1, active compounds read low 1.01 | [4] 0.983 | locus YOR083W, strain WHI5 (second series), active compounds read low 0.945
active: [3] 0.779

O=c1[nH]c2cccnc2[nH]c1=O
inactive: [5] 0.999 | [6] 1.02 | [7] 1.01 | [1] 0.995 | [8] 1 | [9] 1.01 | [10] 0.997 | [11] 1.03 | [12] 1 | [13] 0.992 | [14] 1.01 | [15] 0.969 | [16] 0.995 | [17] 1 | [18] 1 | [19] 1.01 | [20] 0.979 | [21] 1.02 | [22] 1.03 | [23] 1.01 | [3] 1.04 | [24] 1.04 | [4] 0.998 | [25] 1.01 | [26] 0.965 | [27] 1.01 | [28] 1.06

CCCCCCCc1c(O)c2ccccc2[nH]c1=O
inactive: [5] 1.01 | [6] 0.998 | locus YCL061C, strain MRC1, active compounds read low 1.01 | [7] 1 | [1] 0.962 | [8] 1.01 | [9] 1 | [10] 1.01 | [11] 0.989 | [12] 1 | [13] 1 | [14] 1 | [15] 1 | [16] 1.01 | [17] 1.01 | [18] 1.01 | [19] 1.01 | [20] 1.02 | [21] 1.01 | [22] 1.02 | [23] 1.01 | [2] 0.961 | locus YNL128W, strain TEP1, active compounds read low 1.01 | [3] 1.01 | [24] 1.03 | [4] 0.997 | [25] 1.02 | [26] 1.02 | [27] 1.02 | [28] 1.07
